# The supplement of paper PMC3334620
# In all, about 33,000 sequences were measured (“E-score (-0.5 to 0.5)”: median about -0.013, highest 2% from about 0.3 on). The full list was thinned out, with the highest values kept by preference.
# Target: T1, Msn1 (UniProt P22148)
# T1 sequence: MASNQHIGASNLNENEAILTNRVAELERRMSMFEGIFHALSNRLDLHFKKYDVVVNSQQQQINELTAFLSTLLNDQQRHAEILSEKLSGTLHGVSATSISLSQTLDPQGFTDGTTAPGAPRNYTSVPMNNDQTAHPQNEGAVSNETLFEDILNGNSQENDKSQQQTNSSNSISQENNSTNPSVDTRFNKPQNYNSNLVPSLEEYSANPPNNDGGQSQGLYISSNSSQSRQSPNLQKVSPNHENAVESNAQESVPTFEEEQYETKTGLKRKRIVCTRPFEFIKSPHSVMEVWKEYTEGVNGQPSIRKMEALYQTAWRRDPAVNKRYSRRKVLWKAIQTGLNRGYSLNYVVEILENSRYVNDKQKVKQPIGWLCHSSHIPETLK
# Experiment: PBM E-score (8-mer binding enrichment) (E-score (-0.5 to 0.5)); higher = stronger / more preferred TF binding
# Conditions: protein concentration: 200 nM; construct: GST-full length
# Summary of the method: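 Detection of bound protein used fluorescent anti-GST, with scans normalised by masliner. The proteins were GST-tagged yeast transcription factors applied at about 100-200 nM to universal all-10-mer Agilent arrays made double-stranded by primer extension. Each ungapped eight-base word, pooled with its reverse complement, was scored with an E-score from the Universal PBM Analysis Suite.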
row,Sequence,PBM E-score
1,CAATAAGC,0.00863
2,ATTTCCCG,0.188
3,ACAACGGG,0.161
4,CGGTCGCA,-0.0568
5,ATGCGACG,-0.249
6,ATGTCAGG,0.158
7,AGTCCTGC,0.0243
8,TGCACACA,0.0221
9,GAGGAGCA,-0.184
10,CACAATAC,-0.0413
11,GTATGTTA,0.0222
12,GCGCCTAA,0.129
13,ATAAAATG,0.341
14,ATAACGAT,-0.192
15,AACAAACC,0.155
16,AAAATTGT,0.357
17,CGTGTCGA,0.0442
18,GTCCGAGA,0.326
19,CGGATGTC,0.348
20,TTCCGAAA,0.0799
21,TATTAATA,-0.134
22,GAAGGTGA,-0.0331

row,Sequence,PBM E-score
1,ATGTTTTG,0.12
2,GACAGACC,0.0373
3,ACAAAGGT,0.218
4,CCCTTGTC,0.204
5,CGAGAGTC,-0.131
6,GATGACAA,0.336
7,AGAGGACC,-0.208
8,CATTGTCG,0.21
9,GAAGGCTC,-0.291
10,TGCTGACA,0.125
11,GGAAAGAC,-0.0443
12,ACAATCTA,0.0825
13,AGAAGCGG,-0.101
14,AGTACATC,0.131
15,CCAAATAG,-0.0591
16,AAACATGT,0.17
17,GATGTCGA,0.0163
18,AGGAATTC,-0.0844
19,CCATACCA,0.0887
20,GCTAGGAC,0.267
21,CTAAATTA,0.144
22,TCCTTGCA,0.0515

row,Sequence,PBM E-score
1,CATTGTCA,0.158
2,CTATGACC,-0.0237
3,GCGACAAA,0.355
4,AATAATAT,0.33
5,CTATGTGC,-0.0695
6,CTTATGTC,0.374
7,ACATTTCC,0.329
8,AACGACAA,0.262
9,ATCGCCTC,-0.0571
10,ACAATGTC,0.452
11,AAGACACG,0.248
12,AGAGATAT,0.0248
13,GTAGACAA,0.309
14,CTGTGACA,0.316
15,GCTCCCTA,-0.334
16,CTTGTCGC,0.166
17,TCGGGACA,0.456
18,GTGACAAC,0.139
19,CATTGTAC,0.0768
20,CGACATAG,0.15
21,ATGACATG,0.361
22,CAGGTCTC,-0.00322

row,Sequence,PBM E-score
1,GACACGCA,0.198
2,AACATAGA,-0.021
3,GATGGACC,0.0221
4,CGCTCTAC,-0.0195
5,CTGTGACC,-0.115
6,CGCATGTA,0.0633
7,CTACGACC,-0.119
8,CCTGCTTC,-0.172
9,AATTGTCA,0.359
10,AACCCGTT,-0.0539
11,TACGACAA,0.352
12,CAGCGTTA,-0.131
13,AATTAGTG,0.33
14,ATTTGTAA,0.169
15,ACTTAGCG,0.074
16,CTCGGTAC,0.0483
17,ATGTCCAG,0.457
18,AAGGACCC,-0.0634
19,GGTACAAC,0.188
20,AAATGTCA,0.456
